{"source": "PubChem BioAssay AID588849", "about": "(Broad Institute, 2011)", "note": "Entries with a potency or affinity are not part of this list. Values without a mark were called inactive. The rule behind the calls is not given here.", "data": [{"molecular_target": "CAAX prenyl protease 2 (Homo sapiens) (UniProt Q9Y256)", "sequence (Q9Y256 whole entry, looked up)": "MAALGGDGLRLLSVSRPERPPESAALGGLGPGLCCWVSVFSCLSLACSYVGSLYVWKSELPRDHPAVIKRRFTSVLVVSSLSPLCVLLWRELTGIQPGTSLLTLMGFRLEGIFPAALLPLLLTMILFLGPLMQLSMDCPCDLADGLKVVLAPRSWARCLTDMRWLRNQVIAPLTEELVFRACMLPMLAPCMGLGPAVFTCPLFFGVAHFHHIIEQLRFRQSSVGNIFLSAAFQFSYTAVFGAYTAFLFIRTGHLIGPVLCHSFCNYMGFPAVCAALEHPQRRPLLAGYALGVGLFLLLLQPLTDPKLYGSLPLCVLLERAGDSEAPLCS", "assay": "human Rce1 protease inhibitors, dose response, biochemical, yeast membranes, quenched-peptide fluorescence, cherry-pick (AID 588849)", "details": "yeast membrane fractions expressing human Rce1, quenched-peptide fluorescence, 4 h; series mostly up to 10 µM; activity change, negative = inhibition: at the top concentration", "values": [{"compound": "COc1ccccc1NC(=O)/C(=C\\c1cccnc1)NC(=O)c1ccc(C)cc1", "activity change, negative = inhibition": "-14%"}, {"compound": "CC(C)C[C@H](NC(=O)c1nc[nH]c1C(=O)N1CCNCC1)C(=O)OCc1ccccc1", "activity change, negative = inhibition": "-2.67%"}, {"compound": "Oc1c(N=NC(=S)Nc2ccccc2F)c2ccccc2n1Cc1ccccc1F", "activity change, negative = inhibition": "-11.4%"}, {"compound": "CCOC(=O)c1sc2nc(C3CC3)cc(-c3ccc(F)cc3)c2c1N", "activity change, negative = inhibition": "8.35%"}, {"compound": "CC(C)c1cccc(OCC(=O)Nc2ccc(S(=O)(=O)Nc3ccccn3)cc2)c1", "activity change, negative = inhibition": "3.44%"}, {"compound": "Cc1c(Cc2ccccc2)c(=O)oc2c(C)c(OCC(=O)N3CCC(C(=O)O)CC3)ccc12", "activity change, negative = inhibition": "-29.6%"}, {"compound": "Cc1ccc(C(=O)c2c3ccccc3[n+]([O-])n2CCO)cc1", "activity change, negative = inhibition": "-8.71%"}, {"compound": "Cc1nc(N2CCOCC2)c2c(C)c(C(=O)Nc3ccc(C(F)(F)F)cc3)sc2n1", "activity change, negative = inhibition": "-9.73%"}, {"compound": "COc1ccc(-n2c(SCc3ccc([N+](=O)[O-])cc3)nnc2-c2ccc(C)cc2)cc1", "activity change, negative = inhibition": "-12.3%"}, {"compound": "CCOC(=O)c1c(C2COc3ccccc3O2)csc1NC(=O)c1ccccc1", "note": "(centres undefined)", "activity change, negative = inhibition": "-4.75%"}, {"compound": "Cc1ccc(C(=O)c2c3ccc(C(F)(F)F)cc3nn2CCC(N)=O)cc1", "activity change, negative = inhibition": "5.68%"}, {"compound": "CCN1CCN(CC(O)COc2ccc3c(C)cc(=O)oc3c2)CC1", "note": "(centres undefined)", "activity change, negative = inhibition": "0.145%"}, {"compound": "COc1ccc(C2Nc3ccccc3C(=O)N2Cc2ccccc2)cc1COc1ccccn1", "note": "(centres undefined)", "activity change, negative = inhibition": "63.7%"}, {"compound": "O=C(C[n+]1cc2ccccc2c2ccccc21)c1ccccc1", "activity change, negative = inhibition": "-26.3%"}, {"compound": "COc1cccc(-c2nc(C#N)c(N3CCN(C(=O)c4ccco4)CC3)o2)c1", "activity change, negative = inhibition": "29%"}, {"compound": "COc1ccc(C)cc1NC(=O)CCC(=O)Nc1ccc2nc(N3CCN(C)CC3)cc(C)c2c1", "activity change, negative = inhibition": "72.4%"}, {"compound": "C/C(=N\\NC(=O)c1ccc(Br)cc1)c1cccc(NC(=O)c2cccnc2)c1", "activity change, negative = inhibition": "-8.93%"}, {"compound": "CCN(CC)CCCNc1cc(C)nc2cc(-c3cccs3)nn12", "activity change, negative = inhibition": "-17.1%"}, {"compound": "O=C(C1CCC(=O)N(C2CC2)C1)N1CCN(c2ccccc2Cl)CC1", "note": "(centres undefined)", "activity change, negative = inhibition": "1.85%"}, {"compound": "O=C(O)CCc1nc2cc(C(F)(F)F)ccc2n(Cc2ccccc2)c1=O", "activity change, negative = inhibition": "-9.89%"}, {"compound": "CCSCCOC(=O)C1=C(C)NC(=O)NC1c1ccccc1", "note": "(centres undefined)", "activity change, negative = inhibition": "-11.6%"}, {"compound": "COc1ccc(CCN(C)C(=O)c2ccc(S(=O)(=O)Nc3ccccc3C)cc2)cc1OC", "activity change, negative = inhibition": "2.88%"}, {"compound": "COC(C/C=C/C(=O)[C@H](C)OCc1ccccc1)OC", "activity change, negative = inhibition": "-4.27%"}, {"compound": "C/C(CC1(O)C(=O)Nc2ccccc21)=N\\O", "note": "(centres undefined)", "activity change, negative = inhibition": "8.98%"}, {"compound": "Cc1cccc2sc(N(CCN(C)C)C(=O)c3ccc4ccccc4c3)nc12", "activity change, negative = inhibition": "-27%"}, {"compound": "O=C(CN1C(=O)/C(=C\\c2cccc(Br)c2)Oc2ccccc21)NCC1CCCO1", "note": "(centres undefined)", "activity change, negative = inhibition": "-21.6%"}, {"compound": "Cn1c(CN2CCOCC2)c(C#N)c2ccccc21", "activity change, negative = inhibition": "-20.3%"}, {"compound": "CCNC(=S)NNC(=O)CCn1cc(C)cn1", "activity change, negative = inhibition": "-13.4%"}, {"compound": "COc1ccc(C(C(=O)NC2CCCCC2)N(C(=O)c2snc(C(N)=O)c2N)c2ccc(OC)cc2OC)cc1", "note": "(centres undefined)", "activity change, negative = inhibition": "4.83%"}, {"compound": "N#CC(/C(=N/S(=O)(=O)c1cccs1)c1ccccc1)c1nc2ccccc2[nH]1", "note": "(centres undefined)", "activity change, negative = inhibition": "-7.48%"}, {"compound": "Cc1cc2cc(C(=O)N3CCc4c([nH]c5ccccc45)C3c3ccccn3)ccc2o1", "note": "(centres undefined)", "activity change, negative = inhibition": "-4.49%"}, {"compound": "Cc1ccc(-c2cc3cccc[n+]3cc2-c2ccc(C)cc2)cc1", "activity change, negative = inhibition": "-24.3%"}, {"compound": "CC(C)[C@H](NC(=O)OCc1ccccc1)C(=O)OCC(=O)Nc1c(F)cccc1F", "activity change, negative = inhibition": "-6.6% [at 3.5 µM]"}, {"compound": "CCOC(=O)c1c(NC(=O)COc2ccccc2F)sc2c1CC(C)(C)NC2(C)C", "activity change, negative = inhibition": "10.6%"}, {"compound": "CC1=CC2=NC(=O)CC(C)(C(=O)N(CC(=O)NC3CCCC3)Cc3ccccc3)N2C=C1", "note": "(centres undefined)", "activity change, negative = inhibition": "7.96%"}, {"compound": "CCOc1ccccc1CNC(=O)c1cc2occc2n1C", "activity change, negative = inhibition": "-12%"}, {"compound": "Cc1ccc(-c2cc(C)nc3nc(N)nn23)cc1", "activity change, negative = inhibition": "8.97%"}, {"compound": "CCOc1ccc(NC(=O)CCSc2ccc(C)cc2)cc1", "activity change, negative = inhibition": "-1.72%"}, {"compound": "COc1ccc(-c2nc(CC(=O)O)cs2)cc1OC", "activity change, negative = inhibition": "-9.08%"}]}]}
